Measured values published in PubChem BioAssay (NCI).
This is part of a sample that, as a whole, favours compounds with a hit. Of some 83,000 tested, about 20% had one in any assay.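 Values shown are percent growth following 48 h exposure of cells in 96-well plates to a single concentration of compound; below 10 was considered active.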 Unmarked numbers belong to inactive results. Active and inactive are the calls of the source.

Columns and labels:
Experiment in all cases: NCI-60 one-dose screen, 48 h (100 = growth as untreated, 0 = no growth, -100 = all killed)
Settings in all cases: 10 µM
NCI-H23 lung = system: NCI-H23 lung
NCI-H226 lung = system: NCI-H226 lung
NCI-H322M lung = system: NCI-H322M lung
HOP-62 NSCLC = system: HOP-62 NSCLC
NCI-H460 lung = system: NCI-H460 lung
NCI-H522 lung = system: NCI-H522 lung
A549/ATCC NSCLC = system: A549/ATCC NSCLC
786-0 renal = system: 786-0 renal
COLO 205 colon = system: COLO 205 colon

Row | Compound | growth (NCI-H23 lung) | growth (NCI-H226 lung) | growth (NCI-H322M lung) | growth (HOP-62 NSCLC) | growth (NCI-H460 lung) | growth (NCI-H522 lung) | growth (A549/ATCC NSCLC) | growth (786-0 renal) | growth (COLO 205 colon)
1 | CCCCC/C=N/Nc1nc(C)cc(=O)[nH]1 | 98.7% | 97.5% | 100% | 117% | 107% | 112% | 86.8% | 102% | 121%
2 | NC(=O)c1ccc(N=C(N)N=C(N)N)cc1 | 102% | 84.1% | 90.6% | 87.2% | 104% | 103% | – | 96.4% | 115%
3 | CC(CC(=O)c1ccccc1)c1ccccc1 (stereo not given) | 106% | 98.4% | 90.6% | 119% | 104% | 84.1% | – | 96.8% | 123%
4 | O=C1OC[C@H]2[C@H](c3ccc(O)c(O)c3)c3cc(O)c(O)cc3C[C@H]12 | 13.4% | 116% | 130% | 130% | 122% | 19.4% | – | 110% | 108%
5 | OCc1ccc(-c2ccc(-c3ccc(CO)s3)o2)s1 | 47.5% | -23.9% (active) | 55.3% | 67.1% | -4.49% (active) | 25.9% | – | 30.2% | 13.1%
6 | CN(C)/N=C/c1ccccc1O | 113% | 98.6% | 89.7% | 109% | 100% | 96.2% | – | 92.8% | 112%
7 | NCCC(=O)c1ccc(Cl)cc1 | 99.8% | 112% | 102% | 91% | 107% | 100% | – | 105% | 106%
8 | CC1(O)CCCCC1O (stereo not given) | 103% | 104% | 104% | 95.9% | 109% | 91.8% | – | 102% | 108%
9 | O=C(CCl)Nc1ccc2c(c1)C(=O)c1ccc(NC(=O)CCl)cc1C2=O | -68.7% (active) | -11.6% (active) | -36.5% (active) | -64.7% (active) | -45.9% (active) | -65.2% (active) | 0.12% (active) | -66.9% (active) | -50.8% (active)
10 | Cc1cc(C(O)(c2ccc(Nc3ccccc3)cc2)c2ccc(Nc3ccc(S(=O)(=O)O)cc3)cc2)ccc1N (stereo not given) | 8.07% (active) | 28.9% | 25% | 53.5% | -39.3% (active) | -45.8% (active) | – | -1.27% (active) | -71% (active)
11 | NC(C(=O)O)C(O)c1ccco1 (stereo not given) | 108% | 96.6% | 107% | 104% | 108% | 137% | 102% | 98.3% | 102%
12 | O=C(O)C(O)c1ccccc1 (stereo not given) | 101% | 99.1% | 99.6% | 116% | 107% | 103% | 105% | 98.8% | 109%
13 | CC1CCC2C(C)(C)C3CC12CC1OC13C (stereo not given) | 107% | 99.1% | 117% | 109% | 100% | 91.7% | 110% | 98% | 109%
14 | COC(=O)c1ccccc1N(C)C | 97.7% | 99.3% | 104% | 89.7% | 110% | 99.1% | 92.7% | 102% | 101%
15 | CNC(=O)c1ccccc1CC1(O)c2ccccc2Oc2ccccc21 | 71.5% | 77% | 51.8% | 71.4% | 33.7% | 24.8% | 41.8% | 74.8% | 38%
16 | O=C1C=CC2=C3c4cc(O)c(O)cc4CC3(O)COC2=C1O (stereo not given) | 117% | 95.1% | 107% | 100% | 89.8% | 84.5% | – | 92.1% | 98.6%
17 | N#Cc1ccc(NC(=O)Nc2cccc(C#N)c2)cc1 | 86.3% | 116% | 116% | 112% | 78.8% | 51.9% | – | 97.5% | 160%

Row | Compound | growth (NCI-H23 lung) | growth (NCI-H226 lung) | growth (NCI-H322M lung) | growth (HOP-62 NSCLC) | growth (NCI-H460 lung) | growth (NCI-H522 lung) | growth (A549/ATCC NSCLC) | growth (786-0 renal) | growth (COLO 205 colon)
18 | COC(=O)c1cccc(Br)c1 | 102% | 106% | 97.5% | 92% | 109% | 102% | 116% | 110% | 121%
19 | CC1CCCC(CC(N)=O)CC1 (stereo not given) | 102% | 98.7% | 112% | 94.9% | 98.8% | 88.1% | 92.8% | 110% | 107%
20 | Oc1ccc2c(c1)OCC1(O)Cc3cc(O)c(O)cc3C21 (stereo not given) | 86.9% | 98.2% | 103% | 82.2% | 112% | -34.1% (active) | 93.7% | 95.2% | 165%
21 | CC(=O)Nc1c(C)cc(C)cc1C | 101% | 101% | 103% | 109% | 105% | 94% | 102% | – | 110%
22 | CO[C@H]1C[C@@H]2CC[C@@H](C)[C@@](O)(O2)C(=O)C(=O)N2CCCC[C@H]2C(=O)O[C@H]([C@H](C)C[C@@H]2CC[C@@H](O)[C@H](OC)C2)CC(=O)[C@H](C)C=C(C)[C@@H](O)[C@@H](OC)C(=O)[C@H](C)C[C@H](C)/C=C/C=C/C=C1C | 45.4% | 62.2% | 71.6% | 60.7% | 45.1% | 53.8% | 39% | 46.9% | 61.3%
23 | COc1ccccc1NC(=O)C1=C(C)NC(C)=C(C(=O)Nc2ccccc2OC)C1c1cccc([N+](=O)[O-])c1 | 76.6% | 74.7% | 91.2% | 68.5% | 67.5% | 72.4% | 67% | 84.6% | 89.3%
24 | Cc1ccc(C)n1-c1ccsc1C(=O)NNC(=O)CCl | 85.1% | 80.1% | 99.7% | 101% | 101% | 79.5% | 96.6% | 80.4% | 122%
25 | O=[N+]([O-])c1ccc(-c2noc(-c3cccs3)n2)cc1 | 82.1% | 86.3% | 81.4% | 87.6% | 82.7% | 81.7% | 81.3% | 76.1% | 111%
26 | NC(N)=Nc1cc2ccccc2c2ccccc12 | 86.7% | 89.5% | 98.7% | 101% | 86.8% | -49.2% (active) | 27.8% | 90.6% | 44.9%
27 | CC(=O)OCC1CCCO1 (stereo not given) | 106% | 100% | 98.7% | 95.1% | 91.5% | 91% | – | 93.5% | 102%
28 | NC(=O)NC(=O)c1ccc(Cl)cc1 | 103% | 102% | 94.3% | 94.4% | 108% | 79.5% | 108% | 99.6% | 105%
29 | C=CCNC(=O)c1ccc(OC)cc1 | 99.5% | 99.4% | 98.5% | 109% | 114% | -12.1% (active) | 50.4% | 107% | 109%
30 | COC(=O)c1ccccc1Br | 107% | 104% | 95.6% | 77.9% | 107% | 94.2% | 103% | 97% | 116%
31 | O=C1c2ccccc2C(=O)N1OCc1ccccc1 | 111% | 91.4% | 93.4% | 95.4% | 113% | 96.5% | 122% | 99.5% | 108%
32 | COc1ccc(C)cc1OC | 96.4% | 98.8% | 88.8% | 102% | 107% | 104% | 96.9% | 105% | 113%
33 | Cc1ccc(C(O)C2CC2)cc1 (stereo not given) | 103% | 91.9% | 97.1% | 106% | 103% | 107% | 95.9% | 103% | 110%
